Test results as given in PubChem BioAssay AID1159580 (chemical genetic matrix, 2015).
Hit rate of the full screen: of about 5,500 compounds, about 2,000 (36%) were called active. Roughly 18% stayed inconclusive and do not appear here. Cut-off read from the data, not from the text of the source: active = normalized growth mostly below about 0.91 (no sharp cut-off); inconclusive = no clear call, values can overlap the other calls; inactive = mostly above about 0.92. Some of the results follow.

Assay: chemical genetic growth profiling, strain panel (AID 1159580);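 note: tested at 20 µM; growth read once vehicle control cultures reached saturation at 30 °C; 1 = growth at the plate median or of vehicle wells; lower values mean less growth of the strain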
Conditions: growth OD

Measured: normalized growth

O=C(Nc1ccccc1)Nc1ccccc1
inactive: S. cerevisiae deletion strains, locus YKL009W, strain mrt4, active compounds read low 0.956 | S. cerevisiae deletion strains, locus YKL068W, active compounds read low 0.975 | S. cerevisiae deletion strains, locus YKL085W, strain MDH1 (second series), active compounds read low 0.979 | S. cerevisiae deletion strains, locus YKL085W, strain MDH1, active compounds read low 0.979 | S. cerevisiae deletion strains, locus YKL160W, strain elf1, active compounds read low 0.95 | S. cerevisiae deletion strains, locus YKR001C, strain vps1, active compounds read low 0.97 | S. cerevisiae deletion strains, locus YKR026C, strain gcn3, active compounds read low 0.967 | S. cerevisiae deletion strains, locus YKR091W, strain srl3, active compounds read low 0.962 | S. cerevisiae deletion strains, locus YLL001W, strain dnm1, active compounds read low 0.982 | S. cerevisiae deletion strains, locus YLL026W, active compounds read low 0.958 | S. cerevisiae deletion strains, locus YLL041C, strain sdh2, active compounds read low 0.982 | S. cerevisiae deletion strains, locus YLR027C, strain aat2, active compounds read low 0.944 | S. cerevisiae deletion strains, locus YLR058C, strain SHM2, active compounds read low 0.99 | S. cerevisiae deletion strains, locus YLR102C, strain apc9, active compounds read low 0.98 | S. cerevisiae deletion strains, locus YLR113W, strain HOG1, active compounds read low 1.01 | S. cerevisiae deletion strains, locus YLR221C, strain rsa3, active compounds read low 0.957 | S. cerevisiae deletion strains, locus YLR258W, strain gsy2, active compounds read low 0.974 | S. cerevisiae deletion strains, locus YLR262C, strain YPT6 (second series), active compounds read low 0.96 | S. cerevisiae deletion strains, locus YLR262C, strain YPT6, active compounds read low 1.34 | S. cerevisiae deletion strains, locus YLR268W, strain sec22, active compounds read low 0.989 | S. cerevisiae deletion strains, locus YLR320W, strain mms22, active compounds read low 0.99 | S. cerevisiae deletion strains, locus YLR342W, strain FKS1 (second series), active compounds read low 0.991 | S. cerevisiae deletion strains, locus YLR342W, strain FKS1, active compounds read low 0.972 | S. cerevisiae deletion strains, locus YLR357W, strain rsc2, active compounds read low 0.96 | S. cerevisiae deletion strains, locus YLR370C, strain arc18, active compounds read low 0.932 | S. cerevisiae deletion strains, locus YLR371W, strain rom2, active compounds read low 0.944 | S. cerevisiae deletion strains, locus YLR384C, strain iki3, active compounds read low 0.967 | S. cerevisiae deletion strains, locus YLR418C, strain cdc73, active compounds read low 1.06 | S. cerevisiae deletion strains, locus YML016C, strain PPZ1, active compounds read low 0.991 | S. cerevisiae deletion strains, locus YML032C, strain rad52, active compounds read low 0.98 | S. cerevisiae deletion strains, locus YML120C, strain ndi1, active compounds read low 0.98 | S. cerevisiae deletion strains, locus YML124C, strain tub3, active compounds read low 0.971 | S. cerevisiae deletion strains, locus YMR058W, strain fet3, active compounds read low 0.946 | S. cerevisiae deletion strains, locus YMR078C, strain ctf18, active compounds read low 0.981 | S. cerevisiae deletion strains, locus YMR125W, strain sto1, active compounds read low 0.949 | S. cerevisiae deletion strains, locus YMR129W, active compounds read low 0.959 | S. cerevisiae deletion strains, locus YMR205C, strain PFK2, active compounds read low 0.984 | S. cerevisiae deletion strains, locus YMR223W, strain ubp8, active compounds read low 0.976 | S. cerevisiae deletion strains, locus YMR231W, strain pep5, active compounds read low 0.99 | S. cerevisiae deletion strains, locus YMR263W, strain SAP30, active compounds read low 1 | S. cerevisiae deletion strains, locus YMR307W, strain GAS1, active compounds read low 1.34 | S. cerevisiae deletion strains, locus YNL067W, strain RPL9B, active compounds read low 0.996 | S. cerevisiae deletion strains, locus YNL071W, strain lat1, active compounds read low 0.965 | S. cerevisiae deletion strains, locus YNL128W, strain TEP1, active compounds read low 1 | S. cerevisiae deletion strains, locus YNL183C, strain NPR1, active compounds read low 0.949 | S. cerevisiae deletion strains, locus YNL209W, strain ssb2, active compounds read low 0.966 | S. cerevisiae deletion strains, locus YNL233W, strain BNI4, active compounds read low 1.05 | S. cerevisiae deletion strains, locus YNL248C, strain rpa49, active compounds read low 0.921 | S. cerevisiae deletion strains, locus YNL250W, strain rad50, active compounds read low 0.973 | S. cerevisiae deletion strains, locus YNL271C, strain bni1, active compounds read low 0.978 | S. cerevisiae deletion strains, locus YNL298W, strain CLA4, active compounds read low 1.02 | S. cerevisiae deletion strains, locus YNL307C, strain MCK1, active compounds read low 0.985 | S. cerevisiae deletion strains, locus YNL322C, strain KRE1 (second series), active compounds read low 0.965 | S. cerevisiae deletion strains, locus YNR049C, strain mso1, active compounds read low 0.95 | S. cerevisiae deletion strains, locus YNR052C, strain pop2, active compounds read low 0.993 | S. cerevisiae deletion strains, locus YOL012C, strain htz1 0.934 | S. cerevisiae deletion strains, locus YOL147C, strain pex11, active compounds read low 0.978 | S. cerevisiae deletion strains, locus YOR001W, strain rrp6, active compounds read low 0.957 | S. cerevisiae deletion strains, locus YOR061W, strain CKA2, active compounds read low 1.02 | S. cerevisiae deletion strains, locus YOR069W, strain VPS5, active compounds read low 1 | S. cerevisiae deletion strains, locus YOR070C, strain gyp1, active compounds read low 0.977 | S. cerevisiae deletion strains, locus YOR080W, strain dia2, active compounds read low 0.963 | S. cerevisiae deletion strains, locus YOR083W, strain WHI5, active compounds read low 0.959 | S. cerevisiae deletion strains, locus YOR106W, strain vam3, active compounds read low 0.902 | S. cerevisiae deletion strains, locus YOR136W, strain idh2, active compounds read low 0.996 | S. cerevisiae deletion strains, locus YOR144C, strain elg1, active compounds read low 0.97 | S. cerevisiae deletion strains, locus YOR184W, strain ser1, active compounds read low 1.03 | S. cerevisiae deletion strains, locus YOR231W, strain MKK1, active compounds read low 1.01 | S. cerevisiae deletion strains, locus YOR265W, strain rbl2, active compounds read low 0.964 | S. cerevisiae deletion strains, locus YOR270C, strain vph1, active compounds read low 0.875 | S. cerevisiae deletion strains, locus YOR290C, strain snf2, active compounds read low 0.907 | S. cerevisiae deletion strains, locus YOR316C, strain cot1, active compounds read low 0.989 | S. cerevisiae deletion strains, locus YPL051W, strain arl3, active compounds read low 0.928 | S. cerevisiae deletion strains, locus YPL055C, strain LGE1, active compounds read low 1.17 | S. cerevisiae deletion strains, locus YPL078C, strain atp4, active compounds read low 0.923 | S. cerevisiae deletion strains, locus YPL106C, strain sse1, active compounds read low 0.932 | S. cerevisiae deletion strains, locus YPL240C, strain hsp82, active compounds read low 0.967 | S. cerevisiae deletion strains, locus YPL241C, strain CIN2, active compounds read low 0.998 | S. cerevisiae deletion strains, locus YPL256C, strain CLN2, active compounds read low 0.985 | S. cerevisiae deletion strains, locus YPR119W, strain clb2, active compounds read low 0.966 | S. cerevisiae deletion strains, locus YPR141C, strain kar3, active compounds read low 0.975 | S. cerevisiae deletion strains, locus YPR163C, strain tif3, active compounds read low 0.987 | S. cerevisiae deletion strains, locus YPR167C, strain met16, active compounds read low 0.984 | S. cerevisiae deletion strains, strain wtn01, active compounds read low 0.996 | S. cerevisiae strains, strain wild type, active compounds read low 1.07
active: S. cerevisiae deletion strains, locus YLR039C, strain RIC1, active compounds read low 1.38 [resistant]
